Experimental data reported in the supplement of paper PMC6555819.

What was measured:
Test in all cases: PBM binding z-score (relative to random genomic background probes); higher = stronger binding; sequences stand for … in GC…GCGATTGACAGCGTAGAATGAAGG
[1] = tested on: FXR:RXRa (NR concentration 270 nM, RXRa partner concentration 90 nM)
Method in brief: (§1)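 The probes on custom Agilent 4×180K protein-binding microarrays were double-stranded, with 34-nt variable regions bearing direct-repeat seeds, single-nucleotide variants, half-site ablations and random human genomic background sequences. Incubation lasted 1 h with ligand-free nuclear receptor dimers in PBS pH 7.4, 2% milk, 0.02% Triton X-100, 1 mM DTT, 0.2 mg/mL BSA and 0.4 mg/ml salmon testes DNA. Antibodies against each partner (one per run) detected bound dimers, and fluorescence scans were regression-normalized. Binding z-scores take the random background probes as reference.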

[2] = tested on: LXRa:RXRa (NR concentration 270 nM, RXRa partner concentration 90 nM)
Method in brief: as §1

[3] = tested on: LXRa homodimer (NR concentration 270 nM)
Method in brief: as §1

[4] = tested on: LXRb:RXRa (NR concentration 270 nM, RXRa partner concentration 90 nM)
Method in brief: as §1

[5] = tested on: LXRb homodimer (NR concentration 270 nM)
Method in brief: as §1

[6] = tested on: PPARa:RXRa (NR concentration 270 nM, RXRa partner concentration 90 nM)
Method in brief: as §1

[7] = tested on: PPARg:RXRa (NR concentration 180 nM, RXRa partner concentration 90 nM)
Method in brief: as §1

[8] = tested on: PPARg:RXRa 270nM:90nM, anti-RXR (NR concentration 270 nM, RXRa partner concentration 90 nM)
Method in brief: as §1

[9] = tested on: PPARg:RXRa 30nM:10nM, anti-RXR (NR concentration 30 nM, RXRa partner concentration 10 nM)
Method in brief: as §1

[10] = tested on: PPARg:RXRa 90nM:30nM, anti-RXR (NR concentration 90 nM, RXRa partner concentration 30 nM)
Method in brief: as §1

| Sequence | PBM binding z-score [1] | PBM binding z-score [2] | PBM binding z-score [3] | PBM binding z-score [4] | PBM binding z-score [5] | PBM binding z-score [6] | PBM binding z-score [7] | PBM binding z-score [8] | PBM binding z-score [9] | PBM binding z-score [10] |
| --- | --- | --- | --- | --- | --- | --- | --- | --- | --- | --- |
| ACTAGCAGGCCAAGGGTCAATCAAGATTAGTCCG | 3.02 | 2.94 | 0.134 | 2.96 | -0.379 | 4.64 | 8.14 | 7.68 | 6.29 | 8.3 |
| GCTAGCAGGCCATCTGGGTCACTCAATGACGGGC | 0.0876 | -0.178 | -0.882 | -0.232 | -0.896 | 1.7 | 1.31 | 1.36 | -0.319 | 0.57 |
| ATCTCTAGGTAAAGATAGTTCAGGGAATGCAAAT | 0.392 | 3.65 | 0.565 | 0.755 | 0.535 | 1.06 | 0.543 | 0.544 | 0.404 | 0.317 |
| ACTATTAGTCGACTTAGGGCAACCGATACGACGC | -0.365 | -0.211 | -0.355 | -0.374 | 0.47 | -0.446 | 0.825 | 0.138 | 0.0617 | 0.0451 |
| TCATATAGGTAATACAGGTAAAAGTCGGCATCTA | 1.15 | 1.13 | 0.377 | 0.915 | 0.455 | 1.48 | 1.61 | 2.58 | 4.14 | 3.49 |
| GCGACTGGGGCAAAGCCGGTTACCATAAGGTTGG | -0.281 | -0.532 | -0.832 | -0.581 | -1.01 | 0.472 | 0.627 | 0.491 | -0.849 | -0.0511 |
| ATAGAAAGGTCGAGGTGAGTATAGAGAAAGGGAA | 4.25 | 3.22 | 0.369 | 2.75 | 0.952 | 4.36 | 3.26 | 3.43 | 1.67 | 2.2 |
| GCTACTAGTTGAAAGGGCAACCGAATGATTCTCG | 0.0739 | 0.67 | -0.0669 | 0.754 | -0.373 | 2.62 | 3.76 | 5.17 | 3.07 | 5.08 |
| GATACAGGGTCAAGGCCAGCGTACGCGTATTGAT | 6.93 | 4.12 | 0.203 | 3.86 | -0.187 | 5.63 | 5.9 | 5.32 | 2.19 | 4.12 |
| GCATATAGGTAATACAAGGGGAAAGTCCGATTGT | 0.256 | 0.159 | 0.0811 | -0.078 | -0.118 | 0.754 | 0.908 | 0.64 | 0.337 | 0.269 |
| CCTACTGGGCCGTCAGGTCATTGATATCAACGTT | 1.31 | 0.772 | 0.809 | 1.21 | -0.585 | 1.71 | 0.704 | 1.92 | 0.179 | 1.15 |
| TCTTGTAGATCAATAGTGGTTAAGAAAGTGCGCT | 0.499 | 0.37 | -0.000472 | 0.00968 | 0.297 | 0.451 | -0.385 | 1.4 | 2.83 | 2.06 |
| CCAGACAGGTGAAAGGTAACTAAGTCTGGTACGC | 0.301 | 0.559 | -0.431 | 0.84 | -0.415 | 3.31 | 5.33 | 6.03 | 4.37 | 6.14 |
| TCTTGTAGATAAGCAGGTTAAGAAAGCTGGCCAA | 0.562 | 0.358 | -0.156 | -0.00905 | -0.669 | 0.533 | -0.481 | 1.19 | 2.41 | 1.65 |
| GCTGCTAGGTCAGATTGGTCAGCTAACGGGTACG | 1.36 | 0.957 | -0.166 | 0.562 | -0.238 | 1.68 | 0.672 | 0.718 | -0.273 | 0.427 |
| CCTACTGGGCCAAGGCCATTGATCAGTCAAAGCA | -0.412 | -0.51 | -0.664 | -0.606 | -0.891 | -0.0978 | 0.449 | 0.724 | -0.7 | -0.174 |
| CTCGAAAGGTCGTGCTCACGTGAGTATACCAAAC | 5.21 | 3.95 | 0.0228 | 3.69 | 0.397 | 5.07 | 2.9 | 3.42 | 0.773 | 2.12 |
| TGTCAAAGTTCAAAGGCAACGTAAGTATCCACAC | 6.68 | 6.1 | 4.08 | 3.86 | 1.39 | 5.04 | 8 | 7.39 | 5 | 7.03 |
| GTTGCTAGGTCAGGTTGGTCAGCTAACGGGTACG | 1.81 | 1.32 | 0.459 | 0.947 | 0.434 | 1.68 | 0.88 | 1.31 | -0.115 | 0.452 |
| TCATACAGGTAAAAGGTGAAAGTCGGTGTGGTAA | 1.87 | 1.87 | -0.0272 | 2.18 | 0.661 | 4.39 | 6.38 | 6.45 | 5.73 | 7.08 |
| CAGCCTAGATCAGGGCCAGTATAGGAGGAACGTT | -0.83 | -0.998 | -0.438 | -1.08 | -1.15 | -0.772 | 0.274 | -0.997 | -0.386 | -0.789 |
| TTTCCAAGGTGAGCTGAGGTCGTTGATCCAACTC | 2.71 | 1.69 | -0.117 | 0.979 | -0.192 | 1.94 | 0.0102 | 1.07 | 0.576 | 0.913 |
| TCTTGGAGGACACGAAGGTCAGAGCTTTCCAGAG | 1.51 | 1.47 | 0.0796 | 1.27 | -0.69 | 2.1 | 0.905 | 2.2 | 2.51 | 2.31 |
| ACTCGGAAGACAAAGGTCAGAGCTACGCCAGTGA | 3.29 | 3.7 | 1.47 | 3.28 | 0.387 | 4.48 | 4.43 | 4.75 | 2.83 | 4.83 |
